Screens deposited in PubChem BioAssay by Sanford-Burnham Center for Chemical Genomics.
PHOSPHO1 inh = PubChem AID 1565 | recombinant PHOSPHO1, absorbance phosphatase assay | inhibition, % at 13.3 µM | 290,000 compounds, 1.1% hits; in the data active = inhibition above about 60%
PABP1 MLLE inh = inhibitors of PABP1 MLLE–PAM2 peptide binding, primary screen, biochemical, fluorescence polarization, FITC-PAM2, GST-MLLE. Polyadenylate-binding protein 1 (Homo sapiens), P11940. inhibition, % at 20 µM. 360,000 compounds, 0.36% hits. AID 588489, 2011; in the data active = inhibition above about 35%, passing the limit was not always enough;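 note: plate controls were DMSO wells with GST-MLLE for no effect and wells lacking GST-MLLE protein for full effect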
eIF4H inh = human eIF4H binding inhibitors, primary screen, translation initiation inhibitor project, biochemical, uHTS, fluorescence polarization; Eukaryotic translation initiation factor 4H (Homo sapiens), Q15056; eIF4H fluorescence polarization binding assay; inhibition, % at 35 µM; 290,000 compounds, 0.94% hits; AID 2012, 2009;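 note: calls also rest on retests at 20 µM and on dose response follow-up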
APOBEC3A inh = APOBEC3A ssDNA deaminase inhibitors, primary screen, selectivity assay for APOBEC3G inhibitor project, biochemical, FAM/TAMRA oligo cleavage fluorescence. DNA dC->dU-editing enzyme APOBEC-3A (Homo sapiens), P31941. recombinant A3A, FAM/TAMRA ssDNA deamination fluorescence. inhibition, % at 20 µM. 330,000 compounds, 0.41% hits. AID 493011, 2011;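 active = at least 40% inhibition at 20 µM here, with at most 30% in a related deaminase screen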;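 note: plate controls were A3A with DMSO for no effect and wells lacking A3A enzyme for full effect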
Target sequence (P31941 whole entry, looked up): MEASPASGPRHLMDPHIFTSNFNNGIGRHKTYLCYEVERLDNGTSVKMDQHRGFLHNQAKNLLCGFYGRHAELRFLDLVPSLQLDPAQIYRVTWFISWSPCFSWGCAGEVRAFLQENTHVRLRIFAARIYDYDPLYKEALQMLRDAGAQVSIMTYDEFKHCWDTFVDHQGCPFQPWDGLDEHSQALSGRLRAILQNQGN
A3G deaminase = APOBEC3G DNA deaminase inhibitors, primary screen, biochemical, fluorescence, single-stranded DNA substrate, uHTS | AID 493012, 2011 | inhibition, % at 20 µM | recombinant A3G, ssDNA deamination FAM/TAMRA fluorescence | 330,000 compounds, 0.28% hits | DNA dC->dU-editing enzyme APOBEC-3G (Homo sapiens), Q9HC16;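 active = inhibition of at least 40% at 20 µM, with no more than 30% in the related APOBEC3A deaminase screen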;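 note: plate controls were DMSO wells with A3G for no effect and wells lacking A3G enzyme for full effect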
Target sequence (Q9HC16 whole entry, looked up): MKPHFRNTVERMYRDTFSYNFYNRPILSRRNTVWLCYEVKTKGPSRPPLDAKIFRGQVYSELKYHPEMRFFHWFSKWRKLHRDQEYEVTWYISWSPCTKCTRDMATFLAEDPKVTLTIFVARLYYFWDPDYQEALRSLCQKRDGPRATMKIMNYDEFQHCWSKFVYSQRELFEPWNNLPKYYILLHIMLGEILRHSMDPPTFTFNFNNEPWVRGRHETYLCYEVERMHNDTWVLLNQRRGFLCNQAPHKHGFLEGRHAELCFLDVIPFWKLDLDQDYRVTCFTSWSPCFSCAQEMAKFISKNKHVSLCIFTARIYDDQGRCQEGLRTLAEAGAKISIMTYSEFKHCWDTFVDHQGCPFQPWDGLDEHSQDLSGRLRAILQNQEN
PABP polyA inh = PABP poly(A) RNA binding inhibitors, primary screen, biochemical, fluorescence polarization, uHTS; Polyadenylate-binding protein 1 (Homo sapiens), P11940; calls only at 35 µM; 290,000 compounds, 1% hits;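 note: calls also rest on retests at 20 µM and on dose response follow-up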
* marks the source's active call; other numbers are inactive results. A selection: hits, their analogues and other compounds. The true share with any hit is near 2.6%. Unless noted, the rule behind the calls is not given here.

What do the screens show for `O=C(O)c1ccc(-n2cccc2/C=C2/NC(=O)N(c3ccccc3)C2=O)cc1`?
PHOSPHO1 inh: -1.5; PABP1 MLLE inh: -40.6; eIF4H inh: 96.6*; APOBEC3A inh: 97.3; A3G deaminase: 79.8; PABP polyA inh: active

What do the screens show for `CCCNC(=O)COC(=O)c1cc(-c2ccc(OC)cc2)nc2ccccc12`?
PHOSPHO1 inh: 8.2; PABP1 MLLE inh: 1.0; eIF4H inh: 0.2; APOBEC3A inh: 2.7; A3G deaminase: -2.4; PABP polyA inh: active

How did S=C1NC2=C(CCC/C2=C\c2ccccc2)C(c2ccccc2)N1 (stereo unspecified) do in these assays?
PHOSPHO1 inh: 29.5; PABP1 MLLE inh: 15.6; eIF4H inh: 10.6; APOBEC3A inh: -5.0; A3G deaminase: -10.7; PABP polyA inh: inactive

What do the screens show for `CCN(c1ccc(NC(=O)COC(=O)c2ccc(S(=O)(=O)N3CCCC3)cc2)cc1)C(C)C`?
PHOSPHO1 inh: 104.3*; PABP1 MLLE inh: -11.5; eIF4H inh: 3.3; APOBEC3A inh: 2.8; A3G deaminase: -1.8; PABP polyA inh: inactive

What do the screens show for `O=C(c1ccccc1)N1CC(COc2ccccc2)OC(c2cccnc2)O1` (stereo unspecified)?
PHOSPHO1 inh: 36.0; PABP1 MLLE inh: -7.2; eIF4H inh: 63.3*; APOBEC3A inh: 4.8; A3G deaminase: 9.5; PABP polyA inh: active

What do the screens show for `O=C(NC(=S)NC1CCSC1=O)c1ccccc1` (stereo unspecified)?
PHOSPHO1 inh: 8.2; PABP1 MLLE inh: 26.4; eIF4H inh: -5.8; APOBEC3A inh: -0.1; A3G deaminase: -0.7; PABP polyA inh: inactive

How did Cc1c(NC(=O)COC(=O)c2cc3c4ccccc4n(C)c3s2)c(=O)n(-c2ccccc2)n1C do in these assays?
PHOSPHO1 inh: 62.2*; PABP1 MLLE inh: 0.2; eIF4H inh: -1.4; APOBEC3A inh: -0.7; A3G deaminase: -1.2; PABP polyA inh: inactive

What do the screens show for `Oc1ccccc1N=Cc1ccc[nH]1`?
PHOSPHO1 inh: 5.7; PABP1 MLLE inh: 16.6; eIF4H inh: 48.8*; APOBEC3A inh: -0.8; A3G deaminase: -0.7; PABP polyA inh: active

What do the screens show for `O=C(CC(c1ccccc1)c1ccco1)Nc1nccs1` (stereo unspecified)?
PHOSPHO1 inh: -14.6; PABP1 MLLE inh: 14.4; eIF4H inh: -0.3; APOBEC3A inh: 0.4; A3G deaminase: 4.9; PABP polyA inh: inactive

What do the screens show for `COc1ccc(S(=O)(=O)NCc2ccc(F)cc2)cc1OC`?
PHOSPHO1 inh: 24.7; PABP1 MLLE inh: 9.4; eIF4H inh: -2.2; APOBEC3A inh: 0.5; A3G deaminase: -14.3; PABP polyA inh: inactive

Results for c1ccc(OCc2nn3c(Cn4nnc5ccccc54)nnc3s2)cc1 ?
PHOSPHO1 inh: 82.6*; PABP1 MLLE inh: 12.9; eIF4H inh: 5.9; APOBEC3A inh: 5.2; A3G deaminase: 39.4; PABP polyA inh: inactive

How did CC(=O)N1NC(=Nc2ccccc2)SC1(C)C do in these assays?
PHOSPHO1 inh: 15.8; PABP1 MLLE inh: 2.6; eIF4H inh: 3.5; APOBEC3A inh: -3.9; A3G deaminase: -6.0; PABP polyA inh: inactive

How did Cc1cc(-c2n[nH]c(=S)n2/N=C/c2c[nH]c3ccccc23)n[nH]1 do in these assays?
PHOSPHO1 inh: 27.3; PABP1 MLLE inh: 10.1; eIF4H inh: -6.2; APOBEC3A inh: 0.6; A3G deaminase: 31.9; PABP polyA inh: inactive

Results for Cc1cc2cc(CNC(=O)Cc3cccs3)ccc2n1C ?
PHOSPHO1 inh: 22.1; PABP1 MLLE inh: 38.8*; eIF4H inh: 40.3; APOBEC3A inh: -4.3; A3G deaminase: -4.4; PABP polyA inh: inactive

Results for CC1CC(=O)N(CC(=O)NCc2ccc(F)cc2)c2ccccc2S1(=O)=O (stereo unspecified) ?
PHOSPHO1 inh: 12.7; PABP1 MLLE inh: 9.1; eIF4H inh: -2.8; APOBEC3A inh: -6.1; A3G deaminase: -7.7; PABP polyA inh: inactive

Results for CCSc1nccc(-c2nn(-c3ccc(C)cc3)ccc2=O)n1 ?
PHOSPHO1 inh: 10.1; PABP1 MLLE inh: 22.5; eIF4H inh: -9.1; APOBEC3A inh: -1.4; A3G deaminase: -2.1; PABP polyA inh: inactive

What do the screens show for `CNC(=O)/C=C1\NC(C)(C)Cc2ccccc21`?
PHOSPHO1 inh: 3.0; PABP1 MLLE inh: 26.2; eIF4H inh: 1.5; APOBEC3A inh: 3.7; A3G deaminase: 14.9; PABP polyA inh: inactive

How did Cc1cc(C(F)(F)F)nn1Cc1n[nH]c(=S)n1-c1ccc(F)cc1 do in these assays?
PHOSPHO1 inh: -4.0; PABP1 MLLE inh: -32.0; eIF4H inh: -1.3; APOBEC3A inh: -2.7; A3G deaminase: 10.2; PABP polyA inh: inactive

How did Cn1cc(/C=N/n2cnc3sc4c(c3c2=O)CCCC4)c2ccccc21 do in these assays?
PHOSPHO1 inh: 62.0*; PABP1 MLLE inh: -13.2; eIF4H inh: -7.5; APOBEC3A inh: -1.9; A3G deaminase: -2.4; PABP polyA inh: inactive

What do the screens show for `NC(=O)COc1ccc(-n2cnnn2)cc1`?
PHOSPHO1 inh: -12.7; PABP1 MLLE inh: 2.4; eIF4H inh: 92.5*; APOBEC3A inh: 20.2; A3G deaminase: 20.5; PABP polyA inh: inactive

Results for Cc1nc2nc(SCc3ccc([N+](=O)[O-])cc3)[nH]c2cc1Br ?
PHOSPHO1 inh: 37.1; PABP1 MLLE inh: -36.1; eIF4H inh: -2.7; APOBEC3A inh: -2.3; A3G deaminase: -7.6; PABP polyA inh: inactive

Results for CCCCN1Cc2c(nc3cc(-c4ccco4)[nH]n3c2=O)C1=O ?
PHOSPHO1 inh: 24.4; PABP1 MLLE inh: 3.2; eIF4H inh: 88.1*; APOBEC3A inh: 95.6; A3G deaminase: 83.0; PABP polyA inh: active

Results for CCOc1ccc(NC(=O)c2cc3c(=O)n(C)c4ccccc4c3n2C)cc1 ?
PHOSPHO1 inh: -1.3; PABP1 MLLE inh: 7.2; eIF4H inh: 3.2; APOBEC3A inh: -1.7; A3G deaminase: -3.1; PABP polyA inh: inactive

How did COc1cc(/C=N/n2c(C3CCCCC3)n[nH]c2=S)ccc1O do in these assays?
PHOSPHO1 inh: 18.5; PABP1 MLLE inh: -21.7; eIF4H inh: -1.2; APOBEC3A inh: -3.0; A3G deaminase: 26.2; PABP polyA inh: inactive

How did COc1ccc(C(=O)NNC(=S)NC(=O)c2cccs2)cc1 do in these assays?
PHOSPHO1 inh: -68.9; PABP1 MLLE inh: 18.9; eIF4H inh: 11.9; APOBEC3A inh: -4.9; A3G deaminase: -7.5; PABP polyA inh: inactive

Results for C=CCOc1c(CCC)cc(CCC)cc1C(N)=O ?
PHOSPHO1 inh: 33.1; PABP1 MLLE inh: 13.0; eIF4H inh: 0.6; APOBEC3A inh: 5.4; A3G deaminase: 2.0; PABP polyA inh: inactive

What do the screens show for `Cc1ccc(C(=O)NNC(=S)NC(=O)c2ccc(Cl)cc2Cl)cc1`?
PHOSPHO1 inh: 76.4*; PABP1 MLLE inh: 10.8; eIF4H inh: 27.4; APOBEC3A inh: -1.2; A3G deaminase: -3.4; PABP polyA inh: inactive
